RGS8-Gao – RGS8-Galphao binding modulators, primary screen, biochemical, multiplexed bead flow cytometry; Guanine nucleotide-binding protein G(o) subunit alpha (Homo sapiens), P09471; actives lie on both sides; response (percent of control binding), % at 10 µM; 220,000 compounds, 0.34% hits; AID 1423, 2008; in the data active = response below about 60% or above about 140%; inactive = in between;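 note: Galphao activated as the GDP aluminium fluoride complex binding bead-coupled RGS8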
Target sequence (P09471 whole entry, looked up): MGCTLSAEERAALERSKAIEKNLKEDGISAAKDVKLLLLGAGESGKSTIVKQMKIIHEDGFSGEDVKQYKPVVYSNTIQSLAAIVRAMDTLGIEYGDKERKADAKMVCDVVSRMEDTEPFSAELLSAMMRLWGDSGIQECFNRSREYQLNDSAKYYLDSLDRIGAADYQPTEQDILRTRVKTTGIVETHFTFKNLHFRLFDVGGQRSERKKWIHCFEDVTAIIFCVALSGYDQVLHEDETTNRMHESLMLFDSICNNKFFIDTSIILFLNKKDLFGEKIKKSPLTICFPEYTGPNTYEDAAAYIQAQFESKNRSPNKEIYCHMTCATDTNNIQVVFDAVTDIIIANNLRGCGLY
GSH fluor – compound fluorescence on glutathione beads, profiling panel, artefact control, biophysical, 488/530 nm, flow cytometry; GSH beads flow cytometry, compound fluorescence 488/530 nm; stronger effect = higher value; fluorescence (KMESF) at 10 µM; 190,000 compounds, 0.25% hits; AID 1776, 2009; in the data active = fluorescence above about 89;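 note: glutathione beads carrying GST-tagged Bcl family fusion proteins plus one bare bead set; values are compound well signal with DMSO vehicle wells as background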
RGS4-Gao reg – modulators of RGS4 binding to Galphao, primary screen, biochemical, multiplexed bead flow cytometry. Guanine nucleotide-binding protein G(o) subunit alpha (Homo sapiens), P09471. actives lie on both sides. binding response (% of control), % at 10 µM. 220,000 compounds, 0.33% hits; in the data active = binding response below about 49% or above about 150%; inactive = in between;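 note: fluorescent Galphao activated with aluminum fluoride binding bead-coupled RGS4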
RGS16-Gao – modulators of RGS16 binding to Galphao, primary screen, biochemical, human proteins, multiplexed bead flow cytometry | Regulator of G-protein signaling 16 (Homo sapiens) + Guanine nucleotide-binding protein … | bead-based flow cytometry RGS16-Galphao binding, fluorescence; actives lie on both sides | binding response (% of control), % at 10 µM | 220,000 compounds, 0.38% hits | AID 1441, 2008;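 note: Galphao activated by GDP with aluminum fluoride before binding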
RGS7-Gao – RGS7-Galphao binding modulators, primary screen, biochemical, multiplexed bead flow cytometry. Guanine nucleotide-binding protein G(o) subunit alpha (Homo sapiens), P09471. actives lie on both sides. binding response (% of control), % at 10 µM. 220,000 compounds, 0.35% hits. AID 1439, 2008; in the data active = binding response below about 49% or above about 150%; inconclusive = no clear call, values can overlap the other calls; inactive = in between;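 note: fluorescent Galphao held in activated GDP-AlF4 state binding bead-coupled RGS7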
Avidin fluor – green autofluorescence of compounds with avidin beads – biophysical, 488/530 nm, flow cytometry, artefact control, profiling panel; fluorescence (KMESF) at 10 µM; 220,000 compounds, 0.38% hits; compound fluorescence 488/530 nm; stronger effect = higher value; in the data active = fluorescence above about 47
RGS-Gao – modulators of RGS–Galpha-o binding, primary screen, biochemical, multiplexed beads, flow cytometry, RGS4/7/8/16/19 | 1,600 compounds, 99% hits | shares compounds with RGS16-Gao | AID 1504, 2009 | multiplexed bead flow cytometry | RGS4–Galpha-o binding response, % at 10 µM;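 note: fluorescently labeled Galpha-o bound to GDP with aluminium fluoride binding biotinylated RGS beads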
Target sequence (P09471 whole entry, looked up): as above
Target sequence (P49798 whole entry, looked up): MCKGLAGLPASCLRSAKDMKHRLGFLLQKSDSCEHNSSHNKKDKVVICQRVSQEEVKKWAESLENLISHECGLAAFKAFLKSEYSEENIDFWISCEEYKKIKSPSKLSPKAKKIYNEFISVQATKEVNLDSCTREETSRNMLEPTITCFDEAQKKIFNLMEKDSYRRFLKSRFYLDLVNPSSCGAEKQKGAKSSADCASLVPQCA
Avidin counter – disruption of biotin probe capture by avidin, counter-screen for RGS protein interaction modulators, biochemical, flow cytometry, bead-based; shares compounds with RGS16-Gao; streptavidin beads, fluorescein-biotin binding; inhibition, % at 10 µM; 1,700 tested, under 10 active; AID 1783, 2009;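 active = inhibition above 50%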;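 note: median green fluorescence of gated singlet beads compared with DMSO control wells; 0% = DMSO wells and 100% = complete loss of bead fluorescence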
RGS8-Gao single – RGS8-Galphao binding modulators, confirmation, biochemical, multiplexed bead flow cytometry, single concentration | shares compounds with RGS16-Gao | bead-based flow cytometry RGS8-Galphao binding, fluorescence; actives lie on both sides | binding response (% of control), % at 10 µM | 1,700 compounds, 3% hits | AID 1836, 2009; in the data active = binding response below about 72% or above about 130%; inactive = in between;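 note: Galphao activated as GDP AlF4 complex before binding bead RGS8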
RGS7-Gao confirm – RGS7-Galphao binding modulators, confirmation, biochemical, multiplexed bead flow cytometry, single concentration | shares compounds with RGS16-Gao | bead-based flow cytometry RGS7-Galphao binding; actives lie on both sides | response (percent of control binding), % at 10 µM | 1,700 compounds, 7.8% hits | AID 1837, 2009; in the data active = response below about 75% or above about 130%; inactive = in between;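 note: fluorescent Galphao activated with GDP and aluminum fluoride binding bead-coupled RGS7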
RGS16-Gao single – modulators of RGS16-Galphao protein binding, confirmation, biochemical, single concentration, multiplexed bead flow cytometry; shares compounds with RGS16-Gao; 1,700 compounds, 4% hits; AID 1838, 2009; response (% of control binding), % at 10 µM; bead-based flow cytometry; actives lie on both sides; in the data active = response below about 74% or above about 130%; inactive = in between;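 note: Galphao activated as the GDP aluminium fluoride complex binding bead-coupled RGS16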
RGS4-Gao single – modulators of RGS4-Galphao protein binding, confirmation, biochemical, single concentration, multiplexed bead flow cytometry; shares compounds with RGS16-Gao; actives lie on both sides; binding response (% of control), % at 10 µM; 1,700 compounds, 4% hits; in the data active = binding response below about 74% or above about 130%; inactive = in between
RGS19-Gao single – regulators of RGS19-Galphao binding, confirmation, biochemical, single point, multiplexed bead flow cytometry. bead-based flow cytometry RGS19-Galphao binding; actives lie on both sides. AID 1841, 2009. shares compounds with RGS16-Gao. 1,700 compounds, 5% hits. response (percent of control binding), % at 10 µM; in the data active = response below about 50% or above about 160%; inactive = in between;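 note: 100% = no compound control and 0% = blank background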
An asterisk follows results filed as active; [ ] = another dose, or the depositor's remark. An excerpt weighted towards active compounds, which were near 1.2% of everything screened. Unless noted, the rule behind the calls is not given here.

What do the screens show for `CN(C)S(=O)(=O)c1ccc2[nH]cc(/C=C/c3nc4ccccc4c(=O)n3-c3ccccc3)c2c1`?
RGS8-Gao: 102; GSH fluor: 16; RGS4-Gao reg: 101; RGS16-Gao: 99; RGS7-Gao: 101; Avidin fluor: 34

Results for CC(c1ccccc1)N1CCc2[nH]c(=S)[nH]c(=O)c2C1 (stereo unspecified) ?
RGS8-Gao: 113; GSH fluor: 14; RGS4-Gao reg: 111; RGS16-Gao: 154; RGS7-Gao: 113; Avidin fluor: 15

What do the screens show for `CS(=O)(=O)N1CCN(C(=O)c2cccnc2)CC1`?
RGS8-Gao: 96; GSH fluor: 67; RGS4-Gao reg: 88; RGS16-Gao: 83; RGS7-Gao: 97; Avidin fluor: 7

How did CCOc1ccsc1C(=O)OC do in these assays?
RGS8-Gao: 101; RGS4-Gao reg: 104; RGS16-Gao: 100; RGS7-Gao: inconclusive; Avidin fluor: 3

What do the screens show for `CSc1nc(N)nc(C2CC2)n1`?
RGS8-Gao: 66; RGS4-Gao reg: 96; RGS16-Gao: 97; RGS7-Gao: inconclusive; Avidin fluor: 5; Avidin counter: -2; RGS8-Gao single: 99; RGS7-Gao confirm: 94; RGS16-Gao single: 96; RGS4-Gao single: 100; RGS19-Gao single: 106

Results for Cn1c(NCc2cc(Br)ccc2O)nc2ccccc21 ?
RGS8-Gao: 141*[activator]; GSH fluor: 6; RGS4-Gao reg: 119; RGS16-Gao: 291; RGS7-Gao: 116; Avidin fluor: 7; RGS-Gao: 119*; Avidin counter: -2; RGS8-Gao single: 95; RGS7-Gao confirm: 72*; RGS16-Gao single: 85; RGS4-Gao single: 85; RGS19-Gao single: 80

How did CC(C)(C)c1ccc(NC(=O)COC(=O)C2=COCCO2)cc1 do in these assays?
RGS8-Gao: 106; GSH fluor: 4; RGS4-Gao reg: 117; RGS16-Gao: -183*; RGS7-Gao: 109; Avidin fluor: 3; RGS-Gao: 117*; Avidin counter: 0; RGS8-Gao single: 93; RGS7-Gao confirm: 60*; RGS16-Gao single: 75; RGS4-Gao single: 73*; RGS19-Gao single: 57

How did O=C1/C(=C\c2ccc(-c3ccccc3[N+](=O)[O-])o2)C(c2ccccc2)=NN1c1ccccc1 do in these assays?
RGS8-Gao: 14*; GSH fluor: 65; RGS4-Gao reg: -5.8*; RGS16-Gao: -1.8*; RGS7-Gao: 7.8*; Avidin fluor: -3; Avidin counter: -5; RGS8-Gao single: 100; RGS7-Gao confirm: 86; RGS16-Gao single: 98; RGS4-Gao single: 95; RGS19-Gao single: 86

What do the screens show for `COc1ccc(C(=O)COC(=O)[C@H](C)Nc2ccc(C(F)(F)F)cc2[N+](=O)[O-])c(OC)c1`?
RGS8-Gao: 99; GSH fluor: 36; RGS4-Gao reg: 96; RGS16-Gao: 98; RGS7-Gao: 94; Avidin fluor: 15

What do the screens show for `COc1ccccc1C(CC(=O)Nc1ccc(C)c(C)c1)c1ccc(OC(C)C)cc1` (stereo unspecified)?
RGS8-Gao: 128; GSH fluor: 17; RGS4-Gao reg: 115; RGS16-Gao: 197*[activator]; RGS7-Gao: 118; Avidin fluor: 6; RGS-Gao: 115*; Avidin counter: 2; RGS8-Gao single: 99; RGS7-Gao confirm: 90; RGS16-Gao single: 96; RGS4-Gao single: 96; RGS19-Gao single: 61

What do the screens show for `CCCC(=O)NC(NC1CCS(=O)(=O)C1)C(Cl)(Cl)Cl` (stereo unspecified)?
RGS8-Gao: 34*; GSH fluor: 14; RGS4-Gao reg: 22*; RGS16-Gao: 15*; RGS7-Gao: 11*; Avidin fluor: 1; Avidin counter: 0; RGS8-Gao single: 100; RGS7-Gao confirm: 101; RGS16-Gao single: 105; RGS4-Gao single: 102; RGS19-Gao single: 96

How did CCCOC(=O)c1ccc(NC(=O)COC)cc1 do in these assays?
RGS8-Gao: 103; GSH fluor: 12; RGS4-Gao reg: 103; RGS16-Gao: 106; RGS7-Gao: 104; Avidin fluor: 10

How did O=C(NC(=S)Nc1ccc(N2CCOCC2)cc1)c1cncc(Br)c1 do in these assays?
RGS8-Gao: 81; GSH fluor: 15; RGS4-Gao reg: 90; RGS16-Gao: 49; RGS7-Gao: 92; Avidin fluor: 26

What do the screens show for `CN(C)c1nc(N)nc(N(c2ccccc2)c2ccccc2)n1`?
RGS8-Gao: 100; GSH fluor: 18; RGS4-Gao reg: 101; RGS16-Gao: 98; RGS7-Gao: 100; Avidin fluor: 7
